Among all 5,500 compounds or so, about 2,000 (36%) were called active. Not shown: some 18% with an inconclusive outcome. Rule as the data show it: active = normalized growth mostly below about 0.91 (no sharp cut-off); inconclusive = no clear call, values can overlap the other calls; inactive = mostly above about 0.92. This is one part of the list.
Experiment: chemical genetic growth profiling, strain panel (AID 1159580);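 also: tested at 20 µM; growth read once vehicle control cultures reached saturation at 30 °C; 1 = growth at the plate median or of vehicle wells; lower values mean less growth of the strain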
Details: growth OD
[1] = S. cerevisiae deletion strains, locus YDL101C, strain DUN1, active compounds read low
[2] = S. cerevisiae deletion strains, locus YHR030C, strain SLT2, active compounds read low

Measured: normalized growth

CN(C(=O)N(C)c1ccc(Cl)cc1C(=O)c1ccccc1Cl)c1ccc(Cl)cc1C(=O)c1ccccc1Cl
active: S. cerevisiae deletion strains, locus YAR019C, strain CDC15, active compounds read low 0.84 | S. cerevisiae deletion strains, locus YBL105C, strain PKC1, active compounds read low 0.85 | S. cerevisiae deletion strains, locus YBR135W, strain CKS1, active compounds read low 0.85 | S. cerevisiae deletion strains, locus YBR136W, strain MEC1, active compounds read low 0.832 | S. cerevisiae deletion strains, locus YBR160W, strain CDC28, active compounds read low 0.853 | S. cerevisiae deletion strains, locus YDL017W, strain CDC7, active compounds read low 0.851 | S. cerevisiae deletion strains, locus YDL028C, strain MPS1, active compounds read low 0.835 | [1] 0.847 | S. cerevisiae deletion strains, locus YDL108W, strain KIN28, active compounds read low 0.831 | S. cerevisiae deletion strains, locus YDL132W, strain cdc53, active compounds read low 0.853 | S. cerevisiae deletion strains, locus YDL214C, strain PRR2, active compounds read low 0.471 | S. cerevisiae deletion strains, locus YDR052C, strain DBF4, active compounds read low 0.855 | S. cerevisiae deletion strains, locus YDR054C, strain cdc34, active compounds read low 0.805 | S. cerevisiae deletion strains, locus YDR226W, strain ADK1, active compounds read low 0.86 | S. cerevisiae deletion strains, locus YDR477W, strain SNF1, active compounds read low 0.467 | S. cerevisiae deletion strains, locus YER123W, strain YCK3, active compounds read low 0.388 | S. cerevisiae deletion strains, locus YER133W, strain GLC7, active compounds read low 0.447 | S. cerevisiae deletion strains, locus YFL009W, strain cdc4, active compounds read low 0.848 | S. cerevisiae deletion strains, locus YFL029C, strain CAK1, active compounds read low 0.828 | S. cerevisiae deletion strains, locus YFR003C, strain YPI1, active compounds read low 0.85 | S. cerevisiae deletion strains, locus YFR019W, strain FAB1, active compounds read low 0.577 | S. cerevisiae deletion strains, locus YFR028C, strain CDC14, active compounds read low 0.841 | S. cerevisiae deletion strains, locus YGR040W, strain KSS1, active compounds read low 0.462 | S. cerevisiae deletion strains, locus YGR052W, strain FMP48, active compounds read low 0.46 | S. cerevisiae deletion strains, locus YGR092W, strain DBF2, active compounds read low 0.242 | [2] 0.49 | S. cerevisiae deletion strains, locus YHR079C, strain IRE1, active compounds read low 0.463 | S. cerevisiae deletion strains, locus YHR082C, strain KSP1, active compounds read low 0.492 | S. cerevisiae deletion strains, locus YIL147C, strain SLN1, active compounds read low 0.826 | S. cerevisiae deletion strains, locus YJL095W, strain BCK1, active compounds read low 0.417 | S. cerevisiae deletion strains, locus YJL157C, strain FAR1, active compounds read low 0.51 | S. cerevisiae deletion strains, locus YJR016C, strain ILV3, active compounds read low 0.883 | S. cerevisiae deletion strains, locus YJR066W, strain TOR1 (second series), active compounds read low 0.518 | S. cerevisiae deletion strains, locus YJR066W, strain TOR1, active compounds read low 0.381 | S. cerevisiae deletion strains, locus YKL048C, strain ELM1, active compounds read low 0.605 | S. cerevisiae deletion strains, locus YKL067W, strain YNK1, active compounds read low 0.525 | S. cerevisiae deletion strains, locus YKL101W, strain HSL1, active compounds read low 0.524 | S. cerevisiae deletion strains, locus YKL193C, strain SDS22, active compounds read low 0.832 | S. cerevisiae deletion strains, locus YKL203C, strain TOR2, active compounds read low 0.457 | S. cerevisiae deletion strains, locus YLR113W, strain HOG1, active compounds read low 0.447 | S. cerevisiae deletion strains, locus YLR133W, strain CKI1, active compounds read low 0.582 | S. cerevisiae deletion strains, locus YLR403W, strain SFP1, active compounds read low 0.592 | S. cerevisiae deletion strains, locus YML070W, strain DAK1, active compounds read low 0.446 | S. cerevisiae deletion strains, locus YMR001C, strain CDC5, active compounds read low 0.838 | S. cerevisiae deletion strains, locus YMR205C, strain PFK2 (second series), active compounds read low 0.549 | S. cerevisiae deletion strains, locus YMR277W, strain FCP1, active compounds read low 0.825 | S. cerevisiae deletion strains, locus YNL006W, strain LST8, active compounds read low 0.855 | S. cerevisiae deletion strains, locus YNL020C, strain ARK1, active compounds read low 0.527 | S. cerevisiae deletion strains, locus YNL161W, strain CBK1, active compounds read low 0.852 | S. cerevisiae deletion strains, locus YNL183C, strain NPR1, active compounds read low 0.412 | S. cerevisiae deletion strains, locus YNL207W, strain RIO2, active compounds read low 0.825 | S. cerevisiae deletion strains, locus YNL222W, strain SSU72, active compounds read low 0.846 | S. cerevisiae deletion strains, locus YNL307C, strain MCK1 (second series), active compounds read low 0.412 | S. cerevisiae deletion strains, locus YOL078W, strain AVO1, active compounds read low 0.845 | S. cerevisiae deletion strains, locus YOL136C, strain PFK27, active compounds read low 0.51 | S. cerevisiae deletion strains, locus YOR061W, strain CKA2, active compounds read low 0.477 | S. cerevisiae deletion strains, locus YOR119C, strain RIO1, active compounds read low 0.483 | S. cerevisiae deletion strains, locus YOR231W, strain MKK1, active compounds read low 0.455 | S. cerevisiae deletion strains, locus YOR329C, strain SCD5, active compounds read low 0.846 | S. cerevisiae deletion strains, locus YPL031C, strain PHO85, active compounds read low 0.441 | S. cerevisiae deletion strains, locus YPL153C, strain RAD53, active compounds read low 0.369 | S. cerevisiae deletion strains, locus YPL204W, strain HRR25, active compounds read low 0.487 | S. cerevisiae deletion strains, locus YPL209C, strain IPL1, active compounds read low 0.855 | S. cerevisiae deletion strains, locus YPL256C, strain CLN2, active compounds read low 0.508 | S. cerevisiae deletion strains, locus YPR025C, strain CCL1, active compounds read low 0.856 | S. cerevisiae deletion strains, locus YPR106W, strain ISR1, active compounds read low 0.868 | S. cerevisiae deletion strains, strain NNK1, active compounds read low 0.855 | S. cerevisiae deletion strains, strain TSCII, active compounds read low 0.818
inactive: S. cerevisiae deletion strains, locus YHR205W, strain SCH9, active compounds read low 0.716 | S. cerevisiae deletion strains, locus YJL128C, strain PBS2, active compounds read low 0.867 | S. cerevisiae deletion strains, locus YPR111W, strain DBF20, active compounds read low 0.874

COC(=O)c1ccc(Cl)cc1N(Cc1ccccc1)S(C)(=O)=O
inactive: S. cerevisiae deletion strains, locus YAL013W, strain DEP1, active compounds read low 1.01 | S. cerevisiae deletion strains, locus YBR229C, strain ROT2, active compounds read low 1.02 | [1] 0.998 | S. cerevisiae deletion strains, locus YDL134C, strain PPH21, active compounds read low 1 | S. cerevisiae deletion strains, locus YDR150W, strain NUM1, active compounds read low 0.934 | S. cerevisiae deletion strains, locus YEL061C, strain CIN8, active compounds read low 1 | S. cerevisiae deletion strains, locus YGR078C, strain PAC10, active compounds read low 0.992 | S. cerevisiae deletion strains, locus YGR229C, strain SMI1, active compounds read low 0.999 | [2] 1.11 | S. cerevisiae deletion strains, locus YHR087W, strain rtc3, active compounds read low 1 | S. cerevisiae deletion strains, locus YJL187C, strain SWE1, active compounds read low 1 | S. cerevisiae deletion strains, locus YJR075W, strain HOC1, active compounds read low 0.968 | S. cerevisiae deletion strains, locus YLR039C, strain RIC1, active compounds read low 1.03 | S. cerevisiae deletion strains, locus YLR058C, strain SHM2 (second series), active compounds read low 1.01 | S. cerevisiae deletion strains, locus YLR085C, strain ARP6, active compounds read low 1.05 | S. cerevisiae deletion strains, locus YLR262C, strain YPT6, active compounds read low 1 | S. cerevisiae deletion strains, locus YML094W, strain GIM5, active compounds read low 1.02 | S. cerevisiae deletion strains, locus YMR219W, strain ESC1, active compounds read low 1 | S. cerevisiae deletion strains, locus YMR263W, strain SAP30, active compounds read low 0.929 | S. cerevisiae deletion strains, locus YNL128W, strain TEP1, active compounds read low 1.02 | S. cerevisiae deletion strains, locus YNL153C, strain GIM3, active compounds read low 1 | S. cerevisiae deletion strains, locus YNL298W, strain CLA4 (second series), active compounds read low 1.04 | S. cerevisiae deletion strains, locus YNL322C, strain KRE1, active compounds read low 0.985 | S. cerevisiae deletion strains, locus YNR030W, strain Alg12, active compounds read low 1.02 | S. cerevisiae deletion strains, locus YOL006C, strain TOP1, active compounds read low 1.14 | S. cerevisiae deletion strains, locus YPL055C, strain LGE1, active compounds read low 0.923 | S. cerevisiae deletion strains, locus YPL241C, strain CIN2, active compounds read low 1.03 | S. cerevisiae deletion strains, locus YPR135W, strain CTF4, active compounds read low 1.17 | S. cerevisiae strains, strain wild type, active compounds read low 1.03
